High-throughput results (PubChem BioAssay)
Compounds with a hit are over-represented: about 9.3% of the library has one in this group of screens.
ELG1 repair inh = ELG1-dependent DNA repair inhibition | HEK293T ELG1-luciferase reporter, luminescence, 16 h; DNA damage induced by 5-fluorouridine | Potency, µM (titrated, usually from 46.1 µM), actives largely listed as inhibitors | AID 504467 | 2.3% of 330,000 active; also: nearly all actives have a fitted effect of over 55% in size
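Step one: seed 2,000 cells per well. Step two: pin-transfer compound or DMSO alongside 5-fluorouridine. Step three: incubate 16 hr, 37 °C, 5% CO2. Step four: add ONE-Glo, wait 30 min, read luminescence.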
Rab9 promoter act = activates the Rab9 promoter; Huh7 Rab9 promoter-luciferase reporter, luminescence, 24 h; Potency, µM (series often up to 9.22 µM), most hits filed as activators; 2.8% of 320,000 active; also: nearly all actives have a fitted effect of over 60% in size
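Luciferase signal after 10 min detection reagent at ambient indicates Rab9 promoter upregulation; stably transfected Huh7 cells were treated 24 h with compound in DMSO at 37 °C, 5% CO2.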
NPC1 prom act = NPC1 promoter activation; Huh7 NPC1 promoter luciferase reporter, 24 h; 2.4% of 320,000 active; Potency, µM (highest dose often 9.22 µM), hits mostly activators; also: nearly all actives have a fitted effect of over 60% in size
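Huh7 cells stably carrying NPC1 promoter–luciferase, plated in Opti-MEM with 10% FBS for 2 h, were exposed to compound in DMSO for 24 h at 37 °C; luciferase reagent was added for 10 min and luminescence read.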
FLuc modulator = counter-screen for miR-21 project: firefly luciferase inhibitors or activators; purified FLuc, Km substrates, luminescence inhibition; P08659; 6.9% of 360,000 active; Potency, µM (titrated, usually from 57.5 µM), most hits filed as inhibitors; also: nearly all actives have a fitted effect of over 55% in size
Target sequence (P08659 whole entry, looked up): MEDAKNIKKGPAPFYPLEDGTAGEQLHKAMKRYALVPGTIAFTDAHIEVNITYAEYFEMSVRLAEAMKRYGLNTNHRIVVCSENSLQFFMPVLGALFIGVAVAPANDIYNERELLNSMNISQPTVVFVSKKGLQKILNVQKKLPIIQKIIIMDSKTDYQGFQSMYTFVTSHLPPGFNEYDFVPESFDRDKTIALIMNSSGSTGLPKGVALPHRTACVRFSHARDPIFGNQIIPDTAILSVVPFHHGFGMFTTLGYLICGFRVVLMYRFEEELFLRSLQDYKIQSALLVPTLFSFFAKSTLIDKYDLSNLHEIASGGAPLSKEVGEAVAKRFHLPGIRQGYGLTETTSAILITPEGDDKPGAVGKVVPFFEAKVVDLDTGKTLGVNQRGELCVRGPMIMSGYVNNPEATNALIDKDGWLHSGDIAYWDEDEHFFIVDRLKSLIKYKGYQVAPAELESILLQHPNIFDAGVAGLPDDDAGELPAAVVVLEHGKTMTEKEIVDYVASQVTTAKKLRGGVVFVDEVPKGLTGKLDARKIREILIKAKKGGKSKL
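Biochemical qHTS of compounds, final roughly 60 µM downward over six points, against 10 nM purified firefly luciferase using Km concentrations of substrates (10 uM D-luciferin, 10 uM ATP) in Tris acetate pH 7.5 buffer; luminescence output.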
ELG1 genotoxic = inducers of genotoxicity in HEK293T ELG1-luciferase cells | Potency, µM (titrated, usually from 46 µM), usual class: activators | HEK293T ELG1-luciferase reporter, luminescence, 16 h | 1.3% of 330,000 active; also: nearly all actives have a fitted effect of over 60% in size
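DMSO vehicle served as control against compound-treated ELG1-luciferase HEK293T cells; exposure lasted 16 hr at 37 °C and 5% CO2, followed by ONE-Glo luminescence detection after 30 min.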
SMN2 splice enh = SMN2 splice variant enhancement; HEK293 SMN2-luciferase splicing reporter, luminescence, 30-36 h; 2.8% of 210,000 active; AID 1458; Potency, µM (series often up to 46.1 µM), hits mostly activators; also: nearly all actives have a fitted effect of over 55% in size
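HEK293 cells carry an SMN2 […]–luciferase reporter in which exon 7 inclusion puts luciferase in frame. Cells were plated 10-12 h before compound addition, then incubated 30-36 h at 37C. ONE-Glo luminescence was read; sodium butyrate at 4.5 mM final served as control.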
Numbers stand for hits; . = inactive; ? = inconclusive; / = no result given; [ ] = remark or other dose. Calls follow the shape of the dose curve; as a rule, active = well fitted curve in the direction sought with a large enough effect; inconclusive = small, poorly fitted or top-dose-only effect, or another doubt; inactive = no such curve, though single readings can be large; an effect the other way counts as inactive or inconclusive.

SMILES | ELG1 repair inh | Rab9 promoter act | NPC1 prom act | FLuc modulator | ELG1 genotoxic | SMN2 splice enh
CCOc1ccc(-c2nc(C#N)c(NC3CC3)o2)cc1 | ? | ? | . | 15µM | . | .
c1ccc(CNc2nc(-c3ccccn3)nc3ccccc23)cc1 | . | .[1.84 µM] | . | . | . | /
O=C(CN1C(=O)/C(=C\c2cccc(Br)c2)Oc2ccccc21)NCC1CCCO1 (centres undefined) | . | . | . | . | . | /
CC(C)c1ccc(C(=O)N/N=C/c2cccc(Cl)c2Cl)cc1 | ? | ? | ? | 8.5µM | . | .
COC(=O)CC1SC(=O)NC1=O (centres undefined) | . | . | . | . | . | .
Cc1ncsc1CCC(=O)N1CCCC(Nc2ccc(F)c(F)c2)C1 (centres undefined) | . | . | . | . | . | /
Cc1cccc(C)c1N=Cc1c(O)n(-c2nccs2)c(=O)c2ccccc12 | ? | . | . | . | . | .
CSc1ccccc1C(=O)Nc1ccc(C)c(C)c1 | ? | ? | ? | 15µM | ? | ?
CS(=O)(=O)N1N=C(c2ccc(Br)cc2)CC1c1ccc2c(c1)OCO2 (centres undefined) | ? | 0.631µM | 1.12µM | 4.26µM | ? | 25.1µM
O=C(Nc1ccc2c(c1)CCC2)c1ncoc1-c1ccccc1F | ? | . | . | 8.5µM | . | /
N#Cc1c(N)nc(SCc2ccccn2)c(C#N)c1-c1cccs1 | 15µM | . | . | . | . | .
N#C/C(=C/c1ccc(N2CCCCC2)cc1)c1cccc(F)c1 | ? | 3.2µM | 4µM | 5.4µM | 18µM | ?
O=C(Nc1cccn(Cc2c(F)cccc2Cl)c1=O)NC1CCCCC1 | ? | . | . | 13µM | . | /
CCN(Cc1ccccc1)C(=O)COc1ccccc1 | . | . | . | . | . | /
COc1cc(-c2nnc(SCC(=O)OC3CCCCC3)o2)cc(OC)c1OC | . | . | . | . | . | ?
CC(=O)Nc1cccc(NC(=O)c2cc(-c3cccnc3)nc3ccc(Br)cc23)c1 | ? | . | . | ? | . | .
O=C(NCCc1c[nH]c2ccccc12)c1cnc2n(c1=O)CCS2 | ? | 4.5µM | ? | ? | . | ?
COC(=O)c1ccccc1NC(=O)Oc1ccc(C(C)C)cc1 | . | . | . | ? | . | .
COc1ccc(CC(=O)Nc2ccccc2C(C)=O)cc1S(=O)(=O)N1CCOCC1 | . | . | . | . | . | /
CC(=O)c1ccc(OCc2cc(C(=O)N(C)C3CCOC3)no2)cc1 (centres undefined) | . | . | . | . | . | /
Cc1ccc(C(=O)Nc2cccc(S(=O)(=O)N3CCOCC3)c2)cc1[N+](=O)[O-] | ? | . | . | . | . | /
CCOC(=O)c1c(SCC(=O)Nc2nccs2)nc(C)c(C)c1C | ? | 2.5µM | 2.8µM | . | ? | /
CC(C)CN(c1ccccc1)S(=O)(=O)c1nnc(NC(=O)C(C)C)s1 | . | . | . | . | . | /
Oc1c(Cl)cc(Cl)cc1/C=N/NC(=S)NC1CC2C=CC1C2 (centres undefined) | 14.6µM | . | . | ? | . | /
CC(/C=C/c1ccccc1)=N/O | . | . | . | ? | . | .
SMILES | ELG1 repair inh | Rab9 promoter act | NPC1 prom act | FLuc modulator | ELG1 genotoxic | SMN2 splice enh
O=C(CSc1nc(-c2ccc(F)cc2)[nH]c1-c1ccc(F)cc1)Nc1ccc2c(c1)OCCO2 | / | / | / | ? | / | .
O=C(c1ccccc1)c1ncc[nH]1 | ? | . | . | . | . | /
CC1CCN(C(=O)CSc2nc(-c3ccc(C(C)C)cc3)no2)CC1 | / | / | / | 3.4µM | / | /
O=C(COc1ccccc1)c1cn(CC(=O)N2CCCC2)c2ccccc12 | . | . | . | 21.3µM | . | .
CC(=O)c1sc(N/N=C\c2ccccc2O)nc1C | ? | ? | ? | 3.38µM | 6.51µM | ?
CC(=O)Nc1ccc(NC2=Nc3ccccc3N3C2=Nc2c(c(C)nn2-c2ccccc2)C3c2ccccc2)cc1 (centres undefined) | 2.8µM | . | . | . | . | .
O=C(COc1ccc(-c2ccccc2)cc1)N/N=C/c1ccccc1Br | . | . | . | ? | . | .
O=C(Nc1nccs1)c1ccc(-c2ccc([N+](=O)[O-])cc2)o1 | ? | 1.41µM | 1.78µM | 6.01µM | ? | 12.6µM
CC(=O)Nc1ccc(Nc2nnc(-c3ccc(C)c(S(=O)(=O)NCC4CCCO4)c3)c3ccccc23)cc1 (centres undefined) | 20.6µM | . | . | ? | . | /
CN(C)c1ccc(/C=N/OC(=O)Nc2ccccc2Cl)cc1 | ? | . | . | 23.9µM | . | /
CCOC(=O)c1c(O)c2ccccc2oc1=O | . | . | . | ? | . | /
Cc1[nH]c2ccccc2c1/C=C(\C#N)C(=O)NC1CC1 | ? | ? | ? | 16.9µM | ? | /
c1ccc2nc(SCc3cn4ccccc4n3)cnc2c1 | ? | ? | ? | ? | . | ?
CC(C)(C)c1cc(OC(=O)c2ccccc2F)ccc1O | . | . | . | 27µM | . | /
COc1cc(NC(=O)c2cc3ccccc3o2)c(OC)cc1Br | . | . | . | . | . | .
Cc1ccc(Cn2ccn(Cc3cccc(C(F)(F)F)c3)c(=O)c2=O)cc1 | / | / | / | . | / | /
COc1ccc(-c2coc3cc(OC)cc(O)c3c2=O)cc1 | ? | 1µM | 0.63µM | 1.5µM | ? | 13µM
CCCCn1c(SCC(=O)Nc2nnc(C(C)C)s2)nc2c1c(=O)n(C)c(=O)n2C | 18µM | . | . | . | . | /
COC(=O)Cc1c(C)nc2nc(-c3ccc(Cl)cc3)[nH]n2c1=O | ? | . | . | 11µM | ? | .
O=C1NC(c2ccccc2)=N/C1=C/c1ccco1 | ? | 3.2µM | 3.5µM | 2.1µM | ? | 13µM
O=S(=O)(c1ccc2oc(=S)[nH]c2c1)N1CCCCC1 | . | . | . | . | . | /
CCOC(=O)N1CCN(CC(=O)Nc2c(C(=O)OC)[nH]c3cc(C)ccc23)CC1 | . | . | . | . | . | .
COc1ccc(C)cc1NC(=O)COC(=O)Cc1ccc(-c2ccccc2)cc1 | . | . | . | ? | . | /
Cc1ccc(NC(=S)N2CCN(C)CC2)c(C)c1 | . | . | . | . | . | .
Cc1cccc(Nc2nc(N)nc(CN3CCN(Cc4ccc5c(c4)OCO5)CC3)n2)c1 | ? | . | . | . | . | .
c1cncc(CSc2ccc(-c3ccc4c(c3)OCO4)nn2)c1 | ? | 2.8µM | 3.2µM | 17µM | . | .
COc1cccc(-c2cc(C(=O)Nc3ccccc3SC)no2)c1 | ? | ? | ? | 7.6µM | ? | .
COc1ccc2c(CNCCc3cccs3)c(C(=O)O)n(Cc3ccc(F)cc3Cl)c2c1 | / | / | / | . | / | /
CCc1ccc(NC(=O)Nc2cccc(OC)c2)cc1 | ? | 3.2µM | 2.8µM | 2.7µM | ? | 14µM
Cc1csc(N/N=C/c2ccccc2F)n1 | ? | . | . | 6.01µM | ? | /
